Bioassay records deposited in PubChem by several laboratories.
In the library only some 2.8% were active in any assay of this set; here they are far more common.
SENP8 block-1 – inhibitors of human SENP8 protease. Q96LD8. recombinant SENP8, Nedd8 substrate fluorescence. inhibition, % at 20 µM. 360,000 tested, 0.64% active. AID 602440; in the data active = inhibition mostly above about 40%, no sharp cut-off; inactive = mostly below about 27%
Target sequence (Q96LD8 whole entry, looked up): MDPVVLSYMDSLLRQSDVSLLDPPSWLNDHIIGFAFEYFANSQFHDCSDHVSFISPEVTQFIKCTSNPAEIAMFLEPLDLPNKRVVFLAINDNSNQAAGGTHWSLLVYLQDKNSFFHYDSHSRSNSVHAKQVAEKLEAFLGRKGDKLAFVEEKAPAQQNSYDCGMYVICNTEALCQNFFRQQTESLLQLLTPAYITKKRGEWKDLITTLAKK
SENP8 block-2 – blocks the human protease SENP8; Q96LD8; purified SENP8, Z-RLRGG-aminoluciferin cleavage, luminescence; inhibition, % at 10 µM; 330,000 tested, 1.2% active; AID 2540; in the data active = inhibition above about 50%
Platelet DG rel – modulates dense granule release in human platelets. 300,000 tested, 0.22% active. inhibition, %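 (compounds screened at 7.5 µM in platelet-rich plasma)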. human platelet-rich plasma, SFLLRN dense granule ATP release, luminescence;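 active = mean replicate score, as percent of positive control, at or above 50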
SENP7 block – SENP7 protease inhibition | recombinant SENP7, Z-RLRGG-aminoluciferin luminescence, 40 min | 330,000 tested, 1.5% active | Q9BQF6 | inhibition, % at 5 µM;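 active = inhibition above about 50% at the single test dose, limit read from the data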;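 also: plate controls were DMSO with enzyme for no effect and no enzyme buffer wells for full effect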
SENP6 block – inhibitors of human SENP6 protease. AID 2599. 330,000 tested, 1.8% active. Recombinant SENP6 catalytic domain, aminoluciferin luminescence. inhibition, % at 10 µM. Q9GZR1;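 active = inhibition above about 50% at the single tested dose, limit read from the data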;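 also: plate controls were DMSO wells with enzyme for no effect and DMSO wells lacking enzyme for full effect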
Target sequence (Q9GZR1 628-1112 limits assumed): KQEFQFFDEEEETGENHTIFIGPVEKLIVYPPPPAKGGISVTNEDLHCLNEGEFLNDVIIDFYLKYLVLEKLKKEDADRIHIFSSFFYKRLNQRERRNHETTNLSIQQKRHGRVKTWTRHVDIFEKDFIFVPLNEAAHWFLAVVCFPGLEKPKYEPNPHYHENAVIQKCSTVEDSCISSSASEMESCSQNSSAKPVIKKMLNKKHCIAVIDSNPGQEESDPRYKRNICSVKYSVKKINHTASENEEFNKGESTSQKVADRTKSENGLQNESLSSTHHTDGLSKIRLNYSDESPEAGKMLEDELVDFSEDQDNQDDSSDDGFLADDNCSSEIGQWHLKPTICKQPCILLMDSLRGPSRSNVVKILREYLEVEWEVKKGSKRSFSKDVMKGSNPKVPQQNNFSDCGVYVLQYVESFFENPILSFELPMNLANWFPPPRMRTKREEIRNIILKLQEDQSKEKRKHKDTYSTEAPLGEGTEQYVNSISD
HSP90 inh – blocks HSP90-mediated luciferase refolding in reticulocyte lysate. inhibition, % at 5.6 µM. AID 1789. Rabbit reticulocyte lysate, luciferase refolding luminescence, 3 h. 290,000 tested, 0.91% active;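 active = inhibition above the screen-wide mean plus 3 SD, computed separately per campaign, cut at about 16% in these data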;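 also: 0% = DMSO wells and 100% = 60 µM geldanamycin wells; inhibitors lower the luminescence because luciferase stays unfolded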
HSP90 confirm – HSP90 inhibition, confirmation assay; shares compounds with HSP90 inh; rabbit reticulocyte lysate, luciferase refolding luminescence, 3 h; inhibition, % at 5.9 µM; 2,300 tested, 64% active; in the data active = inhibition above about 18%;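 also: 0% = vehicle wells and 100% = reference inhibitor wells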
FLuc counter – blocks native firefly luciferase in HSP90 counter-screen; 2,300 tested, 48% active; inhibition, % at 5.9 µM; shares compounds with HSP90 inh; AID 1847; purified native firefly luciferase, luminescence;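 active = inhibition above the mean inhibition of all tested sample wells plus 3 SD, cut at about 10% in these data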;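 also: 0% = DMSO with luciferase and 100% = wells lacking luciferase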
An asterisk follows results filed as active; i = inactive; · = no result shown.

SMILES	SENP8 block-1	SENP8 block-2	Platelet DG rel	SENP7 block	SENP6 block	HSP90 inh	HSP90 confirm	FLuc counter
CC1CCCCC12NC(=O)N(CC(=O)NCc1ccc3c(c1)OCO3)C2=O (stereo unspecified)	-0.4	7.7	-3.9	0.3	-2.9	25.5*	-5.6	-9.8
CN(C)C(=O)c1ccc(NC(=O)COc2cccc3c2OC(C)(C)C3)cc1	1.8	-2.3	·	0.3	-2.3	·	·	·
CC(C)CCn1cnc2c(oc3nc4c(cc32)CCCC4)c1=O	-16.4	28.8	5.5	40.1	47.2	19.3*	51.2*	34.6*
COc1cc(OC)cc(C(=O)c2c(C)c(C#N)c3ccccn23)c1	7.0	-1.4	7.7	-4.5	7.3	2.1	·	·
COCC(C)NS(=O)(=O)c1ccc(C(=O)NC(Cc2ccccc2)c2ccccc2)cc1 (stereo unspecified)	11.2	2.8	-1.6	12.3	-9.6	1.1	·	·
COc1ccc(C(=O)Nn2c(SCC(=O)NCc3ccco3)nc3ccccc3c2=O)cc1	15.0	3.4	8.7	3.0	13.4	55.6*	64.9*	64.8*
Cc1ccc(S(=O)(=O)NCC(C)n2nc(C)nc2C)cc1 (stereo unspecified)	9.1	0.0	11.5	-11.3	-4.4	-0.6	·	·
O=C(NCCO)c1ccc2c3n(nc2c1)-c1ccccc1CO3	-202.3	24.2	14.3	8.5	21.2	·	·	·
O=C(NC(=S)Nc1ccc(NC(=O)c2cccs2)cc1)c1cc2ccccc2o1	1.9	4.8	-10.8	7.5	3.3	1.1	·	·
COc1cccc(N2CCN(C(=O)c3ccc4nc(N5CCC(C)CC5)sc4c3)CC2)c1	·	2.9	2.6	1.3	5.3	74.2*	75.7*	54.1*
Cn1cccc1/C=N/N1CCN(c2ccccc2)CC1	14.3	5.0	-0.7	1.4	1.7	21.3*	6.3	-8.8
O=C(N/N=C/c1cccs1)c1cnccn1	23.7	-3.6	-3.4	7.1	5.2	-2.2	·	·
Nc1ccc2nc(-c3ccccc3)c(-c3ccccc3)nc2c1	-221.4	1.1	-4.8	11.5	21.3	6.0	·	·
CCOc1ccc(CCNC(=O)C2CCN(c3nn4c(=O)cc(C)nc4s3)CC2)cc1	14.5	9.6	·	2.8	10.6	17.6*	-9.4	-11.9
Cc1ccc(NC(=O)N2C3CCCC2CC(NC(=O)C(C)(C)C)C3)cc1 (stereo unspecified)	10.6	17.4	4.1	5.8	15.9	1.6	·	·
COc1ccc(C(=O)Nn2c(SCc3cccc([N+](=O)[O-])c3)nc3ccccc3c2=O)cc1	9.4	0.0	-21.4	2.2	7.3	44.4*	49.9*	42.0*
Cc1ccccc1NC(=S)/C(=C(\[O-])c1ccc(C)c([N+](=O)[O-])c1)[n+]1ccccc1	30.9	1.3	8.5	7.8	1.4	-2.5	·	·
Cc1cc(C)c(C#N)c(N2CCCC(C(N)=O)C2)n1 (stereo unspecified)	i	-7.7	-1.6	-9.0	-9.8	-2.6	·	·
Cc1ccc(-c2cc(-c3ccccc3Cl)[nH]n2)c(O)c1	14.4	28.0	-4.9	45.8	45.4	-0.9	·	·
COc1cc(OC)cc(C2C(C#N)=C(N)Oc3n[nH]c(-c4cccnc4)c32)c1 (stereo unspecified)	12.2	1.3	1.9	3.0	-2.3	17.6*	-2.8	-1.6
CCC(C)[C@@H](CN)NCC1(c2ccccc2)CC1 (stereo partly specified)	9.3	6.8	·	-1.0	11.7	·	·	·
COc1cccc(-c2cc3nc4c(c(NCC(C)(C)CN(C)C)n3n2)CCCC4)c1	-405.5	-3.8	-3.2	6.5	-28.8	45.5*	44.1*	2.9
N#Cc1ccc(CN2CCN(C(=O)CCNS(=O)(=O)c3ccc(F)c(Cl)c3)CC2)cc1	13.1	0.0	·	13.3	-7.3	·	·	·
CCc1ccccc1N(CC(=O)NC(C)(C)CC)C(=O)CCC(=O)Nc1nccs1	10.4	2.0	0.9	-2.3	10.2	-0.4	·	·
COC1Cc2ccccc2N(C(N)=O)c2ccccc21 (stereo unspecified)	14.2	6.8	-1.5	-2.0	0.8	·	·	·
SMILES	SENP8 block-1	SENP8 block-2	Platelet DG rel	SENP7 block	SENP6 block	HSP90 inh	HSP90 confirm	FLuc counter
Cc1cc2nn(-c3ccc(Cl)cc3)nc2cc1N	-289.2	9.1	2.6	4.4	9.1	1.3	·	·
O=C(O)c1ccc(NC(=S)NC(=O)c2cncc(Br)c2)cc1	26.3	6.1	-7.1	6.8	2.0	51.2*	24.7*	-2.4
CC1CCc2nc(NC(=O)CSc3nc4ccccc4o3)sc2C1 (stereo unspecified)	24.5	-4.6	-2.2	5.3	-2.6	46.0*	50.8*	48.9*
C/C(=N\Nc1ccc(Cl)c(C(=O)O)c1)c1ccccn1	10.7	6.6	-0.5	-1.0	-18.4	39.6*	2.7	-14.3
Cn1c(=O)c2ccccc2n(Cc2ccccc2Cl)c1=O	-2.2	-8.9	2.9	-8.9	4.5	27.6*	1.4	1.1
Cc1ccc(S(=O)(=O)NCc2ccncc2)cc1C	5.1	-4.1	-7.5	-9.7	-15.5	30.0*	-1.4	-4.1
Cc1c(-c2nc(-c3ccc(C(F)(F)F)cc3)no2)n(C)oc1=O	-298.1	2.7	1.1	4.3	18.2	17.5*	73.6*	-10.3
Cc1oc(-c2cc(Cl)cc(Cl)c2)cc1C(=O)NCCc1ccccc1	2.2	-6.4	-4.1	-1.4	-26.6	-4.7	·	·
Cc1nnc(SCc2cnc(-c3ccc(C(C)C)cc3)s2)n1C	21.5	-2.0	·	2.2	1.2	38.2*	50.4*	41.2*
O=C(CCN1C(=O)c2ccccc2C1=O)NCc1ccccc1	5.3	-1.5	4.7	6.6	-13.2	41.0*	0.4	-7.4
CCC(CC)C1C(C#N)=C(N)Oc2n[nH]c(-c3ccccc3)c21 (stereo unspecified)	12.6	-3.7	-0.3	-5.9	-2.5	17.6*	-7.7	-2.4
CC(C)CN(CCCNC(=O)CN1C(=O)COc2ccc(S(=O)(=O)N3CCCC3)cc21)CC(C)C	2.5	-5.9	-1.9	-7.6	-11.1	22.0*	-4.4	-5.3
Cc1ccc(NC2=CC(=O)CC(C)(C)C2)cc1Cl	-151.2	-1.0	-0.6	3.0	7.0	-4.4	·	·
Cc1[nH][nH]c(=O)c1C(c1cc([N+](=O)[O-])ccc1O)c1c(C)[nH][nH]c1=O	25.2	·	1.7	·	·	5.5	·	·
CC(C)OC(=O)c1sc2nc(-c3ccccc3)ccc2c1N	-296.0	16.9	3.4	-4.8	-10.2	44.4*	53.5*	52.4*
NNC(=O)c1cccc(COc2ccc(Br)cc2)c1	18.9	-7.1	-3.1	-4.2	10.0	59.6*	49.0*	16.6*
CCCc1ccc(OCc2ccc(C(=O)OC)o2)c(OC)c1	-18.5	-2.4	15.0	4.2	-7.8	23.6*	30.1*	-20.8
COc1ccc2nc(NC(=O)CSc3ccccc3)sc2c1	9.5	-9.4	4.8	2.1	6.5	1.1	·	·
Cc1ccc(C)c(OCC(=O)Nc2ccccc2C(=O)NC2CC2)c1	-5.4	-8.3	0.3	8.8	-13.3	-3.8	·	·
Cc1ccc(S(=O)(=O)/N=C2\C=C(Nc3cccc(C(=O)O)c3)C(=O)c3ccccc32)cc1	83.1*	92.9*	4.3	63.5*	91.1*	96.0*	92.0*	-8.3
Fc1cccc2sc(Nc3nc4cc5c(cc4s3)OCCO5)nc12	-398.9	33.7	7.6	0.8	47.9	9.3	·	·
Cc1cccc(C(=O)Nc2nc(C)c(C(=O)Nc3ccc4c(c3)CCC4)s2)c1	-23.5	26.4	4.6	31.1	32.6	79.7*	82.9*	15.1*
